This is an account of results in PubChem BioAssay AID1259422 (The Scripps Research Institute Molecular Screening Center, 2018).

Each structure is given as a SMILES string. In all, about 640,000 compounds went through this assay and about 9,300 (1.5%) were called active. This is one part of a sample in which actives are shown more often than they occur. Unmarked numbers belong to inactive results. Rule as the data show it: active = inhibition above about 32%; inactive = the rest.

The assay is described as follows: TEAD-YAP interaction inhibition, primary screen, TEAD-YAP interaction inhibitor project, luminescence, HEK-TIYL cells (AID 1259422).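 Also: 0% = median of test compound wells and 100% = reference inhibitor wells.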 Conditions: TEAD-Gal4/YAP UAS-luciferase luminescence, at 9.12 µM, active compounds read high.
In the case of `CC1=C(C(=O)OCc2ccccc2)C(c2cccc(I)c2)C2=C(CC(C)(C)CC2=O)N1` (configuration not stated), the inhibition (commonly the relative decrease from the control value, in per cent) is 6.12%.

Turning to `CNC(=O)c1ccccc1Nc1ccnc(Nc2ccc(N3CCOCC3)cc2)c1`, the inhibition was 8.21%.

With `Cc1cccc(-c2nc(-c3ccc(Cl)cc3)no2)c1`, the inhibition is -40.1%.

Take `Cc1ccccc1CCNCc1ccc(C(=O)O)s1`: the inhibition is -4.88%.

For the molecule `COc1ccc(OC)c(C(=O)COc2ccc(Br)cc2C#N)c1`, the inhibition is 52.8% (active).

Regarding `NS(=O)(=O)c1cccc(N=C2C(=O)Nc3ccc([N+](=O)[O-])cc32)c1`, the inhibition is -2.91%.

In the case of `Cc1ccc(C2CC(=O)C3=C(C2)Nc2ccccc2N(C(=O)C(F)(F)F)C3c2cccc(Br)c2)cc1` (configuration not stated), the inhibition was 7.36%.

On to `CC(=O)Nc1ccc(NC(=O)c2cc3nc(C)ccc3o2)cc1`, for which the inhibition was 6.06%.

In the case of `COc1cc(Nc2cc(C)nc(Nc3nc4ccccc4n3C)n2)cc(OC)c1OC`, the inhibition was 1.6%.

Turning to `COc1cc(Br)cc(/C=N\NC(=O)c2ccc(C)nc2)c1O`, the inhibition was 35.4% (active).

For the molecule `O=C(NCC1CCCN(Cc2nc(-c3ccccc3)cs2)C1)c1cccs1` (configuration not stated), the inhibition is 9.19%.

On to `Brc1ccc2nc(-c3cccs3)cn2c1`, for which the inhibition was 37.5% (active).

As for `O=C(CSc1nc2ccccc2s1)N1N=CCC1c1ccccc1` (configuration not stated), the inhibition is 51.5% (active).

With `O=C(NC1CC1)c1cccc(N2CCc3ccccc3C2)n1`, the inhibition was -13.8%.

On to `Fc1cccc(-c2nnc3ccc4cc(C(F)(F)F)ccc4n23)c1`, for which the inhibition is -12.5%.

For the molecule `CC(C)CC1=NN2C(=N)/C(=C/c3ccc4c(c3)OCO4)C(=O)N=C2S1`, the inhibition is -1.58%.

For `CC(=O)Nc1ccc(Nc2cc(Nc3ccccn3)nc(N)n2)cc1`, the inhibition is -12.6%.

On to `CCc1ccc(NC(=O)C2CCN(S(=O)(=O)c3ccc4c(c3)CCC(=O)N4)CC2)cc1`, for which the inhibition was -10.1%.

Take `COC(=O)C1=C(C)NC2=C(C(=O)CC(c3ccccc3)C2)C1c1ccc(C)cc1` (configuration not stated): the inhibition was 2.81%.

As to `CC1=CN2C(=O)NC(C(F)(F)F)(C(F)(F)F)N=C2S1`, the inhibition is -16.6%.

Turning to `CN1CCN(C(=O)c2cc(-c3cccs3)n(CC(=O)N3CCC(O)CC3)n2)CC1`, the inhibition was -2.96%.

As to `COc1cc(Nc2cc(-c3nocc3-c3cnn(C)c3)ccn2)ccc1N1CCOCC1`, the inhibition is 15%.

Consider `Cc1ccc(OCCSc2nc(N)cc(=O)[nH]2)cc1`, for which the inhibition is -7.78%.

For the molecule `COc1ccccc1-n1nnc(C(=O)N2CCCCC2)c1N`, the inhibition is -0.58%.

Turning to `COC(=O)c1cc(C(=O)N2CC(C)CC(C)C2)cc([N+](=O)[O-])c1` (configuration not stated), the inhibition is 1.59%.

Regarding `Cc1ccnc(NC(c2ccccc2Cl)c2ccc3cccnc3c2O)c1` (configuration not stated), the inhibition is 77.9% (active).

For the molecule `COc1ccc(-c2cc(C(=O)NC3CCCC(C)C3C)c3ccccc3n2)cc1` (configuration not stated), the inhibition was 1.88%.

For `CCOc1cc(/C=C2\SC(=S)NC2=O)cc(Br)c1OC`, the inhibition was -5.88%.

Turning to `COCCNC(=O)c1ccc2c(c1)ncn2-c1ccc(C)c(Cl)c1`, the inhibition is -17.5%.

For `O=C(NCCc1ccsc1)c1ccccc1Cl`, the inhibition was 46.4% (active).

For the molecule `Cc1cc(C)cc(N2C(=O)N(c3cccc(Cl)c3)C3CS(=O)(=O)CC32)c1` (configuration not stated), the inhibition was -20.4%.

Take `COc1cc(C#N)cc(Cl)c1OC(C)=O`: the inhibition is 3.38%.

For `c1ccc2c(-c3nc(NC4CC4)c4ncn(-c5ccsc5)c4n3)csc2c1`, the inhibition was 13.5%.

On to `CC1CN(c2nc3c(c(=O)[nH]2)CCN(c2cnccn2)C3)CC(C)O1` (configuration not stated), for which the inhibition is 9.31%.

For `Cc1ccccc1C(=O)Nc1ccc(Br)c(Cl)c1`, the inhibition was -77.6%.

Take `COC(=O)C1=CN(Cc2ccc(OC)c(OC)c2)C=C(C(=O)OC)C1c1cccc(OCc2ccccc2)c1`: the inhibition is 55.4% (active).

Consider `N#C/C(=C\c1ccc(-c2ccc(S(N)(=O)=O)cc2)o1)C(N)=O`, for which the inhibition was -6.41%.

As to `Cc1cc(Cl)c(S(=O)(=O)N2CCCc3ccccc32)cc1OCC(N)=O`, the inhibition is 4.13%.

Take `COCCCNC(=O)/C(C#N)=C/c1cc(C)n(-c2cccc3ccccc23)c1C`: the inhibition is 47.1% (active).

For the molecule `O=C(NC1CCCCC1)c1ccc(Cn2c(=S)[nH]c3cc4c(cc3c2=O)OCO4)cc1`, the inhibition was -6.89%.

Consider `Cc1cccc(N(CC(=O)Nc2ccc(-c3nc4ccc(C)cc4s3)cc2)S(C)(=O)=O)c1`, for which the inhibition is 8.01%.

In the case of `Cc1sc2nc3n(c(=O)c2c1-c1cccs1)CCC3`, the inhibition is -2.17%.

Regarding `COc1cccc(-c2cnc3ccc(NCc4ccco4)nn23)c1`, the inhibition is 8.66%.

Turning to `COc1cccc(-c2nc3ccccc3c(=O)n2NC(=O)c2ccccc2C)c1`, the inhibition is 2.18%.

With `CC(=O)/C(C(=N)N1CCN(c2cccc(Cl)c2)CC1)=C(/C)O`, the inhibition is -6.64%.

For `c1cc(-c2nc3c(c(N4CCCCC4)n2)CNCC3)ccn1`, the inhibition was -3.63%.

For `CCOC(=O)C1(CO)NC(c2ccc(O)cc2)C2C(=O)N(C)C(=O)C21` (configuration not stated), the inhibition was -8.15%.

Consider `CC(=O)Nc1ccc(C(=O)N2CCN(c3cccc(Cl)c3)CC2)cc1`, for which the inhibition was -15.7%.

As for `Cc1cc(C(=O)N(Cc2ccccn2)c2nc3ccccc3s2)on1`, the inhibition was 69.7% (active).

Consider `CCC(Sc1nc(Nc2ccc(F)c(F)c2)c2ccccc2n1)C(=O)Nc1ccc2c(c1)OCO2` (configuration not stated), for which the inhibition is 6.11%.

Turning to `N#C/C(=C\c1cn(-c2ccccc2)nc1-c1ccc(Cl)cc1)C(N)=O`, the inhibition was 2.99%.

For the molecule `COc1cc2nc(Nc3cccc(N(C)C)c3)nc(Nc3cc(OC)c(OC)c(OC)c3)c2cc1OC`, the inhibition is -1.74%.

For the molecule `COc1cc(OC)cc(C(=O)N/N=C(\C)CC(=O)NC2CCCCCCC2)c1`, the inhibition is 54.5% (active).

On to `CCn1nc(C)c(CN2CCOc3ccc(C(O)c4cccnc4)cc3C2)c1C` (configuration not stated), for which the inhibition is 36.6% (active).

In the case of `Cc1ccc(-n2ncc3c(NCc4ccco4)ncnc32)cc1`, the inhibition was -76.8%.

Take `CCOC(=O)C1=C(Cl)c2ccccc2NC1Cl` (configuration not stated): the inhibition is 2.33%.

Turning to `CC(=O)Nc1ccc(S(=O)(=O)Nc2ccc(-c3nc4cccnc4s3)cc2)cc1`, the inhibition was 7.3%.

For `Oc1ccc(/C=N/Nc2nn[nH]n2)c(O)c1`, the inhibition is -11.8%.

With `O=C(c1ccc2nc3ccc(Cl)cc3c(=O)n2c1)N1CCN(c2ccccc2)CC1`, the inhibition is 5.05%.

Take `CC(C)n1cnc2c(NCCc3ccc(O)cc3)nc(Nc3cnccn3)nc21`: the inhibition is 36.5% (active).

`COc1ccc(NC(=O)CSc2nc3c(sc(=S)n3-c3ccccc3F)c(=O)n2-c2ccc(F)cc2)c(OC)c1`: the inhibition was 15.7%.

Turning to `NC(=O)c1sc2nc(C34CC5CC(CC(C5)C3)C4)ccc2c1N`, the inhibition is -1.93%.

In the case of `CC(CCc1ccco1)NC(=O)C1CCN(c2nc3ccccc3n2C)CC1` (configuration not stated), the inhibition is 9.58%.

Take `CCOc1ccc(N(C)S(=O)(=O)c2ccc3[nH]cc(C(=O)NCc4cccnc4)c(=O)c3c2)cc1`: the inhibition is 3.1%.

Consider `COc1ccc(-n2cc(C(=O)N3CCN(c4cccc(Cl)c4)CC3)c3ccccc3c2=O)cc1`, for which the inhibition was 0.04%.

As to `Cc1cc(NC(=O)c2cccs2)ncc1NC(=O)c1ccccc1F`, the inhibition was -50.5%.

Take `COc1cccc(C(=O)NC2(C(F)(F)F)NC(=O)N(c3ccccc3)C2=O)c1` (configuration not stated): the inhibition is 8.83%.

On to `COc1ccc(-c2noc(CN(Cc3ccccc3)CC3CC3)n2)c(OC)c1OC`, for which the inhibition was -11.8%.

For the molecule `COc1ccc2nc(NC(=O)c3ccccc3OC)sc2c1`, the inhibition is 5.95%.

For the molecule `O=[N+]([O-])c1ccc(NC(=S)Nc2ccc(Br)cn2)cc1`, the inhibition is 2.08%.

Regarding `Cc1csc(C(C#N)C(=O)COC(=O)c2sc3cc(F)ccc3c2Cl)n1` (configuration not stated), the inhibition was -0.66%.

Turning to `COc1ccc(N2Cc3cccc(C(=O)NCC(OC)OC)c3C2=O)cc1`, the inhibition was -8.73%.

For the molecule `Cc1cc(=O)oc2c(OC(=O)c3cc4ccccc4o3)c(OC(=O)c3cc4ccccc4o3)ccc12`, the inhibition is -3.97%.

Take `CCc1ccccc1NC(=O)c1ccc(F)c(S(=O)(=O)NC2CCCCCC2)c1`: the inhibition was -8.09%.

For `CCc1ccc(OCCOCCNCCN)cc1`, the inhibition is 13%.

In the case of `CC1=C(C(=O)Nc2nc3ccccc3s2)C(c2ccsc2)C2=C(CCCC2=O)N1` (configuration not stated), the inhibition is 12.1%.

Regarding `CC12CCC(C(=O)N(NC(=O)c3ccccc3O)C1=O)C2(C)C` (configuration not stated), the inhibition is 74.3% (active).

Turning to `CN(C)CCNc1ccnc2c(-c3ccsc3)cnn12`, the inhibition is -57.5%.

For the molecule `O=S(=O)(c1ccc(F)c(Cl)c1)N1CCC(Cn2cnc3ccccc32)CC1`, the inhibition is 7.12%.

For `O=C(CSCC(=O)N1CCCC1)Nc1nc(-c2ccc(Cl)s2)cs1`, the inhibition is -0.25%.

Turning to `O=C1N[C@H](Cc2ccc(O)cc2)C(=O)N2CCN(C(=O)Oc3ccc(Cl)cc3)C[C@H]12`, the inhibition is -0.03%.

Take `Cc1noc(C)c1-c1nc(NC2CC2)c2ncn(-c3ccsc3)c2n1`: the inhibition is 41.4% (active).

As for `COc1cc(C2Nc3ccc(C(=O)c4ccccc4)cc3NC3=C2C(=O)CCC3)cc(OC)c1OC` (configuration not stated), the inhibition was 59.8% (active).

With `COc1ccc(C2=N/C(=C\c3cc(OC)c(OC)c(OC)c3)C(=O)O2)c(Cl)c1`, the inhibition was -1.56%.

In the case of `CCN1C(=O)/C(=C\c2cc(C)n(-c3ccccc3)c2C)C(C(=O)OC)=C1C`, the inhibition was 36.6% (active).

As for `COc1ccc(Cl)cc1Nc1nc(N2CCOCC2)c2ccccc2n1`, the inhibition is 15.6%.

In the case of `CCCCSc1nc2sc3c(c2c(=O)n1-c1ccc(OC)cc1)CCCC3`, the inhibition is -1.35%.

Consider `Cc1ccc(Nc2nc(-c3ccccn3)cs2)cc1C`, for which the inhibition is 49.9% (active).

Consider `COc1ccc(Nc2ncc(-c3cccc(NC(C)=O)c3)n3ccnc23)cc1`, for which the inhibition is -67.3%.

`COc1ccccc1N1CCN(c2ncnc3sc(C(=O)N4CCCCC4C)c(C)c23)CC1` (configuration not stated): the inhibition is 6.82%.

On to `O=C1OCC2=C1C(c1ccc([N+](=O)[O-])cc1)c1cc3c(cc1N2)OCO3` (configuration not stated), for which the inhibition was 51.2% (active).

Take `Cn1ncc(Cl)c1-c1nc2ccccc2[nH]1`: the inhibition is -8.92%.
